KB-V1 MDR tox: qHTS assay for MDR1-selective chemotherapeutics: Primary screen using the drug-selected MDR subline cells KB-V1 | Potency, µM (highest dose often 46.1 µM), usual class: cytotoxic | hit rate 3.4% among 400,000 | KB-V1 MDR cells viability, CellTiter-Glo, 72 h; further: nearly all actives have a fitted effect of over 60% in size
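Cytotoxicity toward P-gp-expressing KB-V1 cells was determined as loss of CellTiter-Glo luminescence after 72 h at 37 degrees C. Compounds were tested in quantitative HTS format across a concentration range, with curves fitted to normalized data.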
TDP1 cell CPT: qHTS for Inhibitors of human tyrosyl-DNA phosphodiesterase 1 (TDP1): qHTS in cells in presence of CPT; chicken DT40 Tdp1-/-;hTDP1 cells + 20 nM CPT, ATP luminescence, 48 h; Potency, µM (doses to about 46.2 µM), inactives show top-dose activity change, negative = growth inhibition, most hits filed as inhibitors; hit rate 12% among 420,000; AID 686979, 2013; further: nearly all actives have a fitted effect of over 55% in size
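Chicken DT40 Tdp1-/- cells stably complemented with human TDP1 were seeded at 400 cells/well in medium containing 20 nM camptothecin, exposed to pin-transferred compounds, and grown at 37 °C for at least 48 hr. Viability was read as ATP luminescence.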
HT1080 IDH1KD tx: qHTS for induction of synthetic lethality in tumor cells producing 2HG: qHTS for the HT-1080-IDH1KD cell line; hit rate 2% among 360,000; HT-1080 IDH1 knockdown viability, ATP luminescence, 48 h; Potency, µM (titrated, usually from 46.1 µM), for inactives: top-dose activity, negative = toxicity, hits mostly cytotoxic;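 further: 0% = DMSO wells and -100% = cell-free medium wells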
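HT-1080-IDH1KD cells (IDH1 knocked down), 750/well in RPMI with 5% FBS, treated with compound 48 h at 37 degrees C. Viability by CellTiter-Glo luminescence, normalised to DMSO and no-cell wells; concentration-response curves classed.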
KB-3-1 tox: qHTS assay for MDR1-selective chemotherapeutics: Primary screen using the parental adenocarcinoma cell KB-3-1; AID 1347075, 2019; hit rate 1.4% among 400,000; KB-3-1 viability, CellTiter-Glo ATP luminescence, 72 h; Potency, µM (doses to about 46.1 µM), most hits filed as cytotoxic; further: nearly all actives have a fitted effect of over 60% in size
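Here the drug-naive KB-3-1 line serves as comparator for MDR sub-line selectivity; cells received compound titrations, 72 h at 37 °C, then CellTiter-Glo readout.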
TDP1 cell noCPT: qHTS for Inhibitors of human tyrosyl-DNA phosphodiesterase 1 (TDP1): qHTS in cells in absence of CPT; Potency, µM (series often up to 46.2 µM), inactives show at the top dose activity change, negative = growth inhibition, usual class: inhibitors; hit rate 15% among 420,000; DT40 Tdp1-/- hTDP1 cells, no CPT, ATP luminescence, 48 h; further: nearly all actives have a fitted effect of over 55% in size
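Readout: luminescence from CellTiter-Glo after 30 min in the dark at RT. Cells: DT40 Tdp1-/- with stable hTDP1, 400/well. Exposure: compounds alone, ≥48 hr, 37 °C.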
HT1080NT lethal: qHTS for induction of synthetic lethality in tumor cells producing 2HG: qHTS for the HT-1080-NT fibrosarcoma cell line; hit rate 1.6% among 360,000; Potency, µM (doses to about 46.1 µM), without a hit: top-dose activity, negative = less viability, most hits filed as cytotoxic; AID 686970, 2013; HT-1080-NT fibrosarcoma viability, CellTiter-Glo ATP luminescence, 48 h;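 further: NT is the 2HG producing partner of a matched IDH1 knockdown line; 0% = DMSO-treated cells and -100% = media-only wells without cells; nearly all actives have a fitted effect of over 55% in size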
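Read-out is CellTiter-Glo luminescence after 10 minutes at room temperature, following 48 hours' compound treatment of HT-1080-NT cells (750 cells/well, RPMI, 5% FBS, 37 degrees C).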
The depositor's hits bear a star; ! = not active in a repeat; [ ] = dose if it differs, or a comment. Hits are enriched below; roughly 19% of the tested compounds scored in any of these assays. The call rests on the fitted dose curve; in most records, active means well fitted curve in the direction sought with a large enough effect; inconclusive means small, poorly fitted or top-dose-only effect, or another doubt; inactive means no such curve, though single readings can be large; an effect the other way counts as inactive or inconclusive. Unless noted, on the % scale 0 is the no-effect control and ±100 the full control effect; potency means the concentration at half of the fitted maximal effect.

CCCCNC(=O)C1(C)CCCCN1C(=O)c1cc(C#N)cs1 (configuration not stated) was read as KB-V1 MDR tox inactive, TDP1 cell CPT 0%, HT1080 IDH1KD tx 4%, KB-3-1 tox inactive, TDP1 cell noCPT -3% and HT1080NT lethal 18%.
For COc1ccc(N2CCN(C(c3cc4cc(C)ccc4[nH]c3=O)c3nnnn3Cc3ccccc3)CC2)cc1 (configuration not stated) the results were KB-V1 MDR tox inactive, TDP1 cell CPT inconclusive, HT1080 IDH1KD tx -12%, KB-3-1 tox inconclusive, TDP1 cell noCPT inconclusive and HT1080NT lethal -8%.
`C=CCNc1nc(-c2sc(NC(=O)C(C)(C)C)nc2C)c(-n2cc(-c3ccccc3)nn2)s1` gave KB-V1 MDR tox 16µM*, TDP1 cell CPT 21µM*, HT1080 IDH1KD tx inconclusive, KB-3-1 tox inconclusive, TDP1 cell noCPT 15µM* and HT1080NT lethal inconclusive.
`COc1ccc(NS(=O)(=O)c2cn(C)nc2C)cc1` gave KB-V1 MDR tox inconclusive, TDP1 cell CPT -1%, HT1080 IDH1KD tx 13%, KB-3-1 tox inactive, TDP1 cell noCPT -1% and HT1080NT lethal 15%.
For CC(C)Sc1nc(NCc2ccco2)c2c3c(sc2n1)COC(C)(C)C3 the results were KB-V1 MDR tox inactive, TDP1 cell CPT 26µM*, HT1080 IDH1KD tx -16%, KB-3-1 tox inactive, TDP1 cell noCPT 15µM* and HT1080NT lethal -17%.
Screening O=c1oc(=O)c2ccccc2c2ccccc12 returned KB-V1 MDR tox inactive, TDP1 cell CPT 9%, HT1080 IDH1KD tx 14%, KB-3-1 tox inactive, TDP1 cell noCPT -1% and HT1080NT lethal 13%.
`COC(=O)c1c(NC(=S)NN2CCOCC2)sc2c1CCCC2` gave KB-V1 MDR tox inactive, TDP1 cell CPT inconclusive, HT1080 IDH1KD tx 11%, KB-3-1 tox inactive, TDP1 cell noCPT 15µM* and HT1080NT lethal 0%.
`COc1cccc(/C=C2\SC(=S)N(c3cccnc3)C2=O)c1OC` gave KB-V1 MDR tox inactive, TDP1 cell CPT 0%, HT1080 IDH1KD tx 7%, KB-3-1 tox inactive, TDP1 cell noCPT 4% and HT1080NT lethal 9%.
Cc1ccsc1/C=N/NC(=O)c1nnn(-c2nonc2N)c1CN(C)c1ccccc1 was read as KB-V1 MDR tox inactive, TDP1 cell CPT inconclusive, HT1080 IDH1KD tx -13%, KB-3-1 tox inactive, TDP1 cell noCPT inconclusive and HT1080NT lethal -5%.
`O=C(Cc1cccs1)Nn1c(Cc2cccs2)nc2ccccc2c1=O` gave KB-V1 MDR tox 21µM*, TDP1 cell CPT 9%, HT1080 IDH1KD tx -3%, KB-3-1 tox inactive, TDP1 cell noCPT 0% and HT1080NT lethal -1%.
`C/C(=N\NC(=O)c1ccc(Cl)c(S(=O)(=O)Nc2ccccc2Cl)c1)c1ccncc1` gave KB-V1 MDR tox 23µM*, TDP1 cell CPT inconclusive, HT1080 IDH1KD tx 0%, KB-3-1 tox inactive, TDP1 cell noCPT inconclusive and HT1080NT lethal 2%.
Screening O=C(CN1Cc2ccccc2OC(c2ccsc2)C1)N1CCC(c2nc3ccccc3[nH]2)CC1 (configuration not stated) returned TDP1 cell CPT 4%[9.04 µM] and TDP1 cell noCPT inconclusive.
For N/C(=N\S(=O)(=O)c1cccs1)c1ccccc1 the results were KB-V1 MDR tox inactive, TDP1 cell CPT -6%, HT1080 IDH1KD tx -4%, KB-3-1 tox inactive, TDP1 cell noCPT -16% and HT1080NT lethal -2%.
CC(C)c1nc2ccccc2n1CC(O)COC1CCCCC1 (configuration not stated) was read as KB-V1 MDR tox inconclusive, TDP1 cell CPT inconclusive, HT1080 IDH1KD tx 0%, KB-3-1 tox inactive, TDP1 cell noCPT 16µM* and HT1080NT lethal 1%.
Screening O=C(Nc1cccc(F)c1)N1CCC2(CC1)CCN(C(=O)c1cccc(F)c1)CC2 returned TDP1 cell CPT -6% and TDP1 cell noCPT 21µM*.
Screening Cc1ccc(C)c(OC(=O)C2CSC3(C)CCC(=O)N23)c1C (configuration not stated) returned KB-V1 MDR tox inactive, TDP1 cell CPT -15%, HT1080 IDH1KD tx -2%, KB-3-1 tox 16µM*, TDP1 cell noCPT inconclusive and HT1080NT lethal 0%.
Screening CN(C)c1ccc(C(O)c2cc3ccccc3s2)cc1 (configuration not stated) returned KB-V1 MDR tox inactive, TDP1 cell CPT -10%, HT1080 IDH1KD tx -23%, KB-3-1 tox inactive, TDP1 cell noCPT inconclusive and HT1080NT lethal -5%.
For COc1ccc(C2CC(c3ccccc3)=NN2C(=O)c2ccc(F)cc2)cc1 (configuration not stated) the results were KB-V1 MDR tox inactive, TDP1 cell CPT inconclusive, HT1080 IDH1KD tx -26%, KB-3-1 tox inactive, TDP1 cell noCPT 29µM* and HT1080NT lethal -16%.
CN1CCN(c2ccc(-c3cc(NC=O)c4ncc(-c5ccccc5)n4c3)cc2)CC1 was read as KB-V1 MDR tox 23µM*, TDP1 cell CPT 21µM*, HT1080 IDH1KD tx inconclusive, KB-3-1 tox inactive, TDP1 cell noCPT 16µM* and HT1080NT lethal inconclusive.
For Cn1c(C(=O)N2CCC(C(=O)N3CCOCC3)CC2)cc2sccc21 the results were KB-V1 MDR tox inactive, TDP1 cell CPT -6%, HT1080 IDH1KD tx -4%, KB-3-1 tox inactive, TDP1 cell noCPT -5% and HT1080NT lethal 8%.
For COC(=O)C1=CN(c2ccc(OC)cc2)C(N)=C(C#N)C1c1ccccc1F (configuration not stated) the results were KB-V1 MDR tox inconclusive, TDP1 cell CPT 10µM*, HT1080 IDH1KD tx inconclusive, KB-3-1 tox inconclusive, TDP1 cell noCPT 13µM* and HT1080NT lethal inconclusive.
Nc1ncnc2c1ncn2[C@@H]1O[C@H](CNC(=O)[C@@H]2CCCN2S(=O)(=O)c2ccc(F)cc2)[C@@H](O)[C@H]1O was read as KB-V1 MDR tox inactive, TDP1 cell CPT -12%, HT1080 IDH1KD tx 0%, KB-3-1 tox inactive, TDP1 cell noCPT -5% and HT1080NT lethal 7%.
Screening O=C(Cn1ccc(=O)[nH]c1=O)NCCO returned KB-V1 MDR tox inactive, TDP1 cell CPT -2%, HT1080 IDH1KD tx 18%, KB-3-1 tox inactive, TDP1 cell noCPT -13% and HT1080NT lethal 20%.
Screening Cn1cc(CCCC(=O)NCc2ccc(F)cc2)c2ccccc21 returned KB-V1 MDR tox inconclusive, TDP1 cell CPT inconclusive, HT1080 IDH1KD tx -10%, KB-3-1 tox inactive, TDP1 cell noCPT 21µM*! and HT1080NT lethal -17%.

Bioassay records as filed in PubChem BioAssay.
